Test results published in PubChem BioAssay (NCI).
The panel holds about 83,000 compounds, 20% with a hit somewhere; the sample as a whole holds those more often.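 Values shown are percent growth following 48 h exposure of cells in 96-well plates to a single concentration of compound; below 10 was considered active.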 The source made the active and inactive calls.

Assays:
Experiment in all cases: NCI-60 one-dose screen, 48 h (100 = growth as untreated, 0 = no growth, -100 = all killed)
Conditions in all cases: 10 µM unless noted
[1] = system: SK-MEL-2 melanoma
[2] = system: EKVX NSCLC
[3] = system: SN12C renal
[4] = system: UO-31 renal
[5] = system: TK-10 renal
[6] = system: ACHN renal
[7] = system: CAKI-1 renal
[8] = system: A498 renal
[9] = system: CCRF-CEM leukemia
[10] = system: MOLT-4 leukemia
[11] = system: RPMI-8226 leukemia
[12] = system: OVCAR-8 ovarian
[13] = system: OVCAR-5 ovarian
[14] = system: OVCAR-4 ovarian
[15] = system: SK-OV-3 ovarian
[16] = system: IGROV1 ovarian
[17] = system: OVCAR-3 ovarian
[18] = system: HS 578T breast
[19] = system: NCI/ADR-RES ovarian
[20] = system: SR leukemia

Measured: growth

CC1=CC2(C)/C=C(C)/C=C\CC(O)/C=C3/C=CC(=C4C(=O)OC2(CC1C)C4=O)OC3 (stereo not given)
inactive: [2] 34.8% | [8] 55.3% | [15] 94.6%
active: [1] -89.2% | [3] -40.8% | [4] -53% | [5] -86.8% | [6] -94.7% | [7] -89.5% | [9] -39.4% | [10] -35.1% | [11] -23.8% | [12] 0.804% | [13] -57.9% | [14] -40.6% | [16] -49.1% | [17] -100% | [18] -34% | [19] -61.8%

COc1ccccc1/C=C1\COc2ccc(-c3ccccc3)cc2C1=O
inactive: [1] 44.7% | [2] 94% | [3] 54% | [4] 49.3% | [5] 52% | [6] 60.8% | [7] 86.4% | [8] 42.8% | [12] 36.1% | [13] 104% | [14] 76.1% | [15] 50.7% | [16] 56.6% | [18] 38.9%
active: [9] -25.3% | [10] -18% | [11] -37.3% | [17] -29% | [19] -45.6%

O=C(CN1CCOCC1)Nc1ccc2ncnc(Nc3ccc(Oc4cccc(F)c4)c(Cl)c3)c2c1
inactive: [1] 93.6% | [2] 29.8% | [3] 48.9% | [4] 31.6% | [5] 39.5% | [6] 24.1% | [7] 38.3% | [8] 63.2% | [9] 82.3% | [10] 64.8% | [20] 84.1% | [11] 55.7% | [12] 68.6% | [14] 73.4% | [15] 13.9% | [16] 19.9% | [17] 55.6% | [18] 86.6% | [19] 60%

COc1ccc(/C=C2\COc3ccc(-c4ccccc4)cc3C2=O)cc1O
inactive: [2] 105% | [3] 30.8% | [4] 40.6% | [5] 67.7% | [6] 47.3% | [7] 126% | [8] 55.6% | [12] 13.1% | [13] 53.7% | [14] 80.5% | [15] 57.6% | [19] 22.6%
active: [1] -29.6% | [9] -30.6% | [10] -18.2% | [20] -10.8% | [16] 7.03% | [17] 2.7% | [18] -1.69%

FC(F)(F)c1cccc(Oc2ccc(Nc3ncnc4ccc(OCCCN5CCOCC5)cc34)cc2Cl)c1
inactive: [1] 82.7% | [2] 32.7% | [3] 39.6% | [4] 21.6% | [5] 46% | [6] 23.9% | [7] 35.6% | [8] 63.1% | [10] 34.3% | [20] 10.4% | [12] 56.1% | [13] 59.7% | [14] 43.7% | [15] 22.1% | [16] 12.2% | [17] 51.6% | [18] 72.4% | [19] 49.9%
active: [9] -16.4%

CCN(CC)CCCC(Nc1c2ccc(Cl)cc2nc2ccc(OC)cc12)c1ccc(Cl)cc1 (stereo not given)
active: [1] -78.7% | [5] -60.4% | [6] -33.7% | [7] -36.9% | [9] -7.24% | [10] -20.9% | [20] -32.9% | [12] -37.7% | [16] -15.3% | [17] -17.6% | [18] -47.7% | [19] -13.3%
inactive: [2] 53.1% | [3] 36.3% | [4] 28.2% | [8] 38.2% | [13] 33.7% | [14] 20.3% | [15] 64.9%

Cc1c2c(cc[n+]1Cc1ccc(F)cc1)c1ccc(OCc3cccc(F)c3)cc1n2Cc1cccc(F)c1
active: [1] -81.3% | [2] -23.5% | [3] -90.5% | [5] -27.8% | [8] -1.04% | [9] -54.2% | [10] -62.4% | [11] -33% | [12] -81.6% | [13] 4.86% | [14] -80.8% | [15] 2.43% | [16] -67.4% | [17] -98.5% | [18] -40.9%
inactive: [4] 53.9% | [6] 32.2% | [7] 60.2% | [19] 85%

Cc1cccc(Oc2ccc(Nc3ncnc4ccc(NC(=O)CN(C)C)cc34)cc2Cl)c1
active: [20] 1.9% | [16] 3.8%
inactive: [1] 84.2% | [2] 31.6% | [3] 36.7% | [4] 23.3% | [5] 36% | [6] 16.8% | [7] 40.8% | [8] 58.7% | [9] 47.7% | [10] 25.9% | [11] 46.6% | [12] 57.3% | [14] 45.2% | [15] 16% | [17] 40.7% | [18] 68% | [19] 47.2%

O=C1c2cccnc2C(=O)c2nc3cc(N4CCN(C5CC5)CC4)ccc3nc21
inactive: [2] 27.4% | [9] 26.2% | [10] 26.2% | [11] 25.3% | [19] 20.1%
active: [1] -16.3% | [3] -94.7% | [4] -100% | [5] 0.122% | [6] -35.1% | [7] -5.27% | [8] -88.1% | [20] -10% | [12] -15.2% | [14] -87.8% | [15] -78.6% | [16] -13.8% | [17] -1.56% | [18] -36.5%

Cc1c(C2=CCCCC2)c2ccccn2c1C(=O)c1cccc(S(=O)(=O)N2CCOCC2)c1
inactive: [1] 91.8% | [2] 68.7% | [3] 99.8% | [4] 56.8% | [5] 71.5% | [6] 93.4% | [7] 59.6% | [8] 116% | [9] 81.5% | [10] 82.6% | [11] 46.9% | [12] 94.9% | [13] 106% | [14] 52.2% | [15] 92.6% | [16] 75.7% | [17] 73% | [18] 75.8% | [19] 60.5%

O=C(O)CCCCCCCCCCCCCCC(=O)O
inactive: [1] 103% | [2] 106% | [3] 93.8% | [4] 99.8% | [5] 90.4% | [6] 107% | [7] 103% | [8] 76.9% | [9] 96.1% | [10] 103% | [20] 101% | [12] 97.2% | [13] 109% | [14] 120% | [15] 102% | [16] 100% | [17] 101% | [19] 103%

Cc1nc2sc(C(=O)Nc3cccc(Br)c3)c(N)c2cc1C(=O)c1ccc(C(F)(F)F)cc1
active: [14] 6.24%
inactive: [1] 104% | [2] 87.7% | [3] 71% | [4] 86.3% | [5] 90.8% | [6] 49.7% | [7] 79.8% | [8] 109% | [9] 82.1% | [10] 94.7% | [20] 47% | [12] 72.7% | [13] 82.3% | [15] 91.7% | [16] 73.8% | [17] 83.2% | [18] 40.7% | [19] 80.7%

c1ccc(Cn2nc3c(c2-c2ccccc2)-c2oncc2CC3)cc1
inactive: [1] 102% | [2] 90.1% | [3] 95.3% | [4] 82.7% | [5] 107% | [6] 97.6% | [7] 77.9% | [8] 89.4% | [9] 80.4% | [10] 79.8% | [20] 72.4% | [12] 86.8% | [13] 107% | [14] 87.5% | [15] 115% | [16] 110% | [17] 106% | [19] 84.1%

COc1ccc(-c2c(-c3ccccc3)noc2N)cc1OC
inactive: [1] 98.5% | [2] 99.7% | [3] 105% | [4] 91.5% | [5] 111% | [6] 133% | [7] 110% | [8] 123% | [9] 98.1% | [10] 99.3% | [20] 76.6% | [12] 100% | [13] 117% | [14] 113% | [15] 107% | [16] 113% | [17] 117% | [18] 148% | [19] 104%

COc1cc(OC)cc(C2C3=C(COC3=O)Nc3cc(OC)ccc32)c1 (stereo not given)
active: [1] 1.66% | [8] 1.93% | [20] 8.35% | [12] 8.63% | [15] -3.6% | [17] -50% | [19] -18.6%
inactive: [2] 53.7% | [3] 25.2% | [4] 46.8% | [5] 65.7% | [6] 28.1% | [7] 36.7% | [9] 19.9% | [10] 17.6% | [14] 49.4% | [16] 42.2% | [18] 68.1%

CCOC(=O)c1cnc2c(cnn2CC)c1NN=C(C)C
active: [16] 9.1%
inactive: [1] 40% | [2] 93% | [3] 105% | [4] 68.4% | [5] 87.3% | [6] 84.1% | [7] 100% | [8] 68% | [9] 92% | [10] 81% | [20] 65.9% | [12] 98.9% | [13] 80.3% | [14] 96.2% | [15] 98.5% | [17] 104% | [18] 94.5% | [19] 83.3%

Cc1c([N+](=O)[O-])cc(C(C)(C)C)cc1[N+](=O)[O-]
inactive: [1] 71.5% | [2] 98.6% | [3] 99.7% | [4] 98.7% | [5] 102% | [6] 104% | [7] 98% | [8] 93.8% | [9] 106% | [10] 95.9% | [11] 112% | [12] 98.6% | [13] 91.1% | [14] 115% | [15] 92.3% | [16] 112% | [17] 101% | [18] 99.5% | [19] 103%
